Data from PubChem BioAssay (NCI).
Compounds without any hit were thinned out: in the full panel of roughly 79,000, 15% have a hit. Values without a mark were called inactive. Calls of active or inactive are those of the source. Rule as the data show it: active = growth inhibition above about 70%; inactive = the rest.

Tests used:
[1] = NCI Yeast Anticancer Drug Screen. Data for the rad50 strain (AID 155);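 also: 0% = growth of vehicle-only cultures of the same strain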; details: S. cerevisiae rad50 strain growth inhibition; at 50.0 µM; stronger effect = higher value
Summary of the method: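 Cells are treated with compound, grown, and their growth is then scored against vehicle-only cultures of the same repair-deficient yeast strain.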

[2] = NCI Yeast Anticancer Drug Screen. Data for the mec2-1 strain (AID 157); details: S. cerevisiae mec2-1 strain, at 50.0 µM, stronger effect = higher value
Summary of the method: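 Test agents were screened against the mec2-1 yeast strain, with defined DNA repair or cell cycle alteration. Growth was scored as inhibition against vehicle-only controls.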

[3] = NCI Yeast Anticancer Drug Screen. Data for the sgs1 mgt1 strain (AID 161);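 also: 0% = growth of cultures given vehicle only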; details: S. cerevisiae sgs1 mgt1 strain, at 50.0 µM, stronger effect = higher value
Summary of the method: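 Inhibition of yeast growth, normalised to vehicle-treated controls, is reported for a strain bearing genetic alterations in DNA damage repair.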

[4] = NCI Yeast Anticancer Drug Screen. Data for the cln2 rad14 strain (AID 165);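 also: 0% = growth equal to vehicle treated cultures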; details: S. cerevisiae cln2 rad14 strain, at 50.0 µM, stronger effect = higher value
Summary of the method: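 Growth of compound-exposed yeast (cln2 rad14 genotype) measured and expressed as inhibition relative to vehicle.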

[5] = NCI Yeast Anticancer Drug Screen. Data for the bub3 strain (AID 167); details: S. cerevisiae bub3 mutant strain, at 50.0 µM, stronger effect = higher value
Summary of the method: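 Part of a panel of yeast mutants defective in DNA damage repair or cell cycle regulation. Each strain is grown with compound, and inhibition is calculated relative to solvent-treated cultures.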

[6] = NCI Yeast Anticancer Drug Screen. Data for the mlh1 rad18 strain (AID 175); details: S. cerevisiae mlh1 rad18 strain growth inhibition; at 50.0 µM; stronger effect = higher value
Summary of the method: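 In this whole-cell yeast screen, a strain with altered DNA damage repair is challenged with compound, and its growth is measured against matched vehicle-treated controls.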

SMILES	growth inhibition [1]	growth inhibition [2]	growth inhibition [3]	growth inhibition [4]	growth inhibition [5] [%]	growth inhibition [6]
CCc1c(C)c(C#N)c(=S)n(C2OC(COC(C)=O)C(OC(C)=O)C(OC(C)=O)C2OC(C)=O)c1-c1ccccc1 (stereo not given)	2.55%	13.1%	37.6%	8.25%	11.1	13.6%
C/C(C#CC1=CCCCC1)=N\Nc1ccc([N+](=O)[O-])cc1[N+](=O)[O-]	-3.45%	-24.4%	-8.1%	-4.3%	-7.75	1.1%
CC(SCc1ccccc1)C(NC(=O)c1ccccc1)C(=O)O (stereo not given)	4.95%	9.9%	-8.3%	-0.3%	10.1	7.55%
C=CCNC(=S)/N=C/c1c(C(=O)OCC)[nH]n(-c2ccccc2)c1=O	-27.8%	-19.5%	-44.8%	-32.8%	-26	-54.6%
NC(=S)N/C=C\c1nc2ccccc2[nH]c1=O	-34.4%	-18.6%	-39.1%	-21.8%	-12.1	-15.4%
O=Cc1ccc2ccocc1-2	9.15%	14.8%	-27.6%	-11.8%	-20.7	-41.2%
C=C1CN2CCc3c([nH]c4ccccc34)C2CC1CC(=O)N(C)C (stereo not given)	-33.5%	-26.7%	-24.4%	-1.15%	-32	-9.65%
CC(C)c1nnnn1C12CC3CC(CC(C3)C1)C2	2.75%	-13.2%	1%	-17.4%	-3.3	11.5%
CCSC(OC(C)=O)C(Nc1ccc([N+](=O)[O-])cc1[N+](=O)[O-])C(OC(C)=O)C(OC(C)=O)C(COC(C)=O)OC(C)=O (stereo not given)	23.7%	10.8%	6.2%	17.2%	-0.6	24.9%
O=[N+]([O-])c1ccc2c(c1)nc(-c1ccccn1)n2CCc1ccncc1	95.2% (active)	98.7% (active)	99% (active)	87% (active)	56.2	99.2% (active)
CC(=O)NC(C=O)C(O)C(O)C(O)C(=O)O (stereo not given)	21.7%	-11.4%	2.3%	23.1%	8	10.5%
CCCCCCCCOC(=O)C(C)OC(C)=O (stereo not given)	17.2%	2.05%	2.3%	13.8%	12.3	12.1%
O=C(Nc1ccc(F)cc1)c1ccc(Cl)cc1Cl	-7.4%	-28.4%	-9%	13.7%	-4.2	-2.35%
O=c1c2cc([N+](=O)[O-])ccc2[nH]n1Cc1ccccn1	12.5%	10.2%	-19.6%	9.45%	-13.9	3.8%
COc1ccc2nc3cc(Cl)ccc3c(NCCNCC(C)(C)O)c2c1	23.4%	15.8%	18.5%	63.8%	27.1	22.1%
CCOC(=O)c1nnsc1NN	8.8%	-7.45%	-47.6%	0.95%	-22.4	-4.1%
CCCCN(CCCC)S(=O)(=O)c1ccc(OCCOc2ccc(S(=O)(=O)N(CCCC)CCCC)cc2)cc1	10.7%	-1.4%	15.2%	-12.4%	-5.1	7.75%
COc1ccc(SSc2ccc(OC)cc2)cc1	25.9%	-1.1%	12.2%	1.95%	6.2	18.8%
CC(=O)NC1C(OCc2ccccc2)OC(CO)C(O)C1OCC(=O)N1CCCC1C(=O)NC(CCC(=O)NCCCCCNc1c2ccccc2nc2cccc([N+](=O)[O-])c12)C(N)=O (stereo not given)	42.9%	57.6%	47.6%	78.2% (active)	0.55	72.5% (active)
CC(C)(CC(O)C#N)/[N+]([O-])=[N+](\[O-])C(C)(C)CC(O)C#N (stereo not given)	3.75%	5.15%	34.1%	-4.15%	13.2	-27.8%
